# Experimental data from PubChem BioAssay (NCATS).
# Results filed as inconclusive are left out. Entries that show only a call come without a potency. Active and inactive are the calls of the source. Calls follow the shape of the dose curve; as a rule, active = well fitted curve in the direction sought with a large enough effect; inconclusive = small, poorly fitted or top-dose-only effect, or another doubt; inactive = no such curve, though single readings can be large; an effect the other way counts as inactive or inconclusive.
# Key:
# CRL-7250 = normal cell line; assay: qHTS assay to identify novel small-molecules to repurpose for Merkel cell carcinoma treatment (AID 1296009); settings: MCC and control cell lines, CellTiter-Glo viability, 72 h; series mostly up to 44.8 µM; also: nearly all actives have a fitted effect of over 60% in size
# How it was run: (§1)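 Cells were treated for 72 hr at 37 degree celsius with compounds in 8- or 11-point dose response. Viability was read by CellTiter-Glo luminescence, normalized to no-cell (cytotoxicity) and DMSO controls.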
# TAB109 = assay: qHTS profiling for inhibitors of Plasmodium falciparum proliferation (AID 504749); also: nearly all actives have a fitted effect of over 60% in size; also: potency is read from the fitted curve at half-maximal effect; settings: P. falciparum in erythrocytes, SYBR Green DNA, 72 h; series mostly up to 28.7 µM
# How it was run: (§2)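 P. falciparum-infected erythrocytes (0.3% parasitemia, 2.5% hematocrit) incubated with compound 72 h at 37 C, 5% CO2. Parasite DNA detected by SYBR Green after lysis, overnight at room temperature; normalised to 0.29 uM artemisinin and DMSO.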
# TAB165 = assay: as above; settings: P. falciparum in erythrocytes, SYBR Green DNA, 72 h; series mostly up to 28.7 µM
# How it was run: as §2
# W2 = assay: as above; settings: P. falciparum in erythrocytes, SYBR Green DNA, 72 h; series mostly up to 28.7 µM
# How it was run: as §2
# MCC-13 = assay: qHTS assay to identify novel small-molecules to repurpose for Merkel cell carcinoma treatment (AID 1296009); settings: MCC and control cell lines, CellTiter-Glo viability, 72 h; series mostly up to 46 µM; also: nearly all actives have a fitted effect of over 60% in size
# How it was run: as §1
# MCC-26 = assay: as above; settings: MCC and control cell lines, CellTiter-Glo viability, 72 h; series mostly up to 46 µM
# How it was run: as §1
# MKL-1 = assay: as above; settings: MCC and control cell lines, CellTiter-Glo viability, 72 h; series mostly up to 46 µM
# How it was run: as §1
# MKL-2 = assay: as above; settings: MCC and control cell lines, CellTiter-Glo viability, 72 h; series mostly up to 46 µM
# How it was run: as §1
# NIH3T3 = assay: as above; settings: MCC and control cell lines, CellTiter-Glo viability, 72 h; at 44.8 µM (top of the series) unless noted
# How it was run: as §1
# UISO = assay: as above; settings: MCC and control cell lines, CellTiter-Glo viability, 72 h; series mostly up to 46 µM
# How it was run: as §1
# WaGa = assay: as above; settings: MCC and control cell lines, CellTiter-Glo viability, 72 h; series mostly up to 46 µM
# How it was run: as §1
# C33A = assay: Primary qHTS to identify gynecologic anti-cancer compounds using libraries of approved drugs and bioactive compounds (AID 1345084); settings: Gynecologic cancer cell panel viability, ATPlite luminescence, 48 h; series mostly up to 57.5 µM; also: nearly all actives have a fitted effect of over 55% in size; also: potency is read from the fitted curve at half-maximal effect
# How it was run: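 Cells, 1,000 per well, plated 16 h, then exposed 48 h at 37 C to compounds. Viability by ATPlite luminescence after 15 min at room temperature.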
# TAB113 = assay: qHTS profiling for inhibitors of Plasmodium falciparum proliferation (AID 504749); also: nearly all actives have a fitted effect of over 60% in size; also: potency is read from the fitted curve at half-maximal effect; settings: P. falciparum in erythrocytes, SYBR Green DNA, 72 h; series mostly up to 28.7 µM
# How it was run: as §2
# HACAT = assay: qHTS assay to identify novel small-molecules to repurpose for Merkel cell carcinoma treatment (AID 1296009); settings: MCC and control cell lines, CellTiter-Glo viability, 72 h; at 44.8 µM (top of the series) unless noted; also: nearly all actives have a fitted effect of over 60% in size
# How it was run: as §1
structure (smiles),measurement,setting,value
CCCCc1ncc(/C=C(\Cc2cccs2)C(=O)O)n1Cc1ccc(C(=O)O)cc1,outcome,CRL-7250,inactive
CCCCCOC(=O)Nc1nc(=O)n([C@@H]2O[C@H](C)[C@@H](O)[C@H]2O)cc1F,outcome,CRL-7250,inactive
CNCC[C@H](Oc1cccc2ccccc12)c1cccs1,outcome,CRL-7250,inactive
NNCCc1ccccc1,outcome,CRL-7250,inactive
CS(=O)(=O)CCNCc1ccc(-c2ccc3ncnc(Nc4ccc(OCc5cccc(F)c5)c(Cl)c4)c3c2)o1,outcome,CRL-7250,inactive
Cc1cccc(C)c1OCC(C)N (stereo not given),outcome,CRL-7250,inactive
O=c1[nH]c2ccccc2n1CCCN1CCC(n2c(=O)[nH]c3cc(Cl)ccc32)CC1,Potency,TAB109,5.01 µM (active)
same,Potency,TAB165,4.47 µM (active)
same,Potency,W2,6.75 µM (active)
same,outcome,CRL-7250,inactive
same,Potency,MCC-13,inactive
same,Potency,MCC-26,inactive
same,Potency,MKL-1,inactive
same,Potency,MKL-2,inactive
same,outcome,NIH3T3,inactive
same,Potency,UISO,inactive
same,Potency,WaGa,inactive
same,Potency,C33A,inactive
Nc1cc(-c2ccncc2)c[nH]c1=O,outcome,CRL-7250,inactive
CC1OC(C)OC(C)O1 (stereo not given),Potency,TAB109,inactive
same,Potency,TAB113,inactive
same,Potency,TAB165,inactive
same,Potency,W2,inactive
same,outcome,HACAT,inactive
same,Potency,MCC-13,inactive
same,Potency,MKL-1,inactive
same,Potency,MKL-2,inactive
same,outcome,NIH3T3,inactive
same,Potency,UISO,inactive
same,Potency,WaGa,inactive
same,Potency,C33A,inactive
C=C(C)[C@H]1Cc2c(ccc3c2O[C@@H]2COc4cc(OC)c(OC)cc4[C@@H]2C3=O)O1,Potency,TAB109,inactive
same,Potency,TAB113,inactive
same,Potency,TAB165,inactive
same,Potency,C33A,0.708 µM (active)
COc1cc2nc(N3CCN(C(=O)C4CCCO4)CC3)nc(N)c2cc1OC (stereo not given),outcome,CRL-7250,inactive
CCN(CC)CCCC(C)Nc1ccnc2cc(Cl)ccc12 (stereo not given),outcome,CRL-7250,inactive [at 9.27 µM]
COC1=CC(=O)C[C@@H](C)[C@]12Oc1c(Cl)c(OC)cc(OC)c1C2=O,outcome,CRL-7250,inactive
CS(=O)(=O)OCCCCOS(C)(=O)=O,outcome,CRL-7250,inactive
CN(C)C(=N)N=C(N)N,outcome,CRL-7250,inactive
Cc1cccc(Nc2ccncc2S(=O)(=O)NC(=O)NC(C)C)c1,outcome,CRL-7250,inactive
Cc1nc(-c2ccc(OCC(C)C)c(C#N)c2)sc1C(=O)O,outcome,CRL-7250,inactive
Oc1cn2c(n1)Nc1ccc(Cl)c(Cl)c1C2,outcome,CRL-7250,inactive [at 17.4 µM]
O=C1CCC(N2C(=O)c3ccccc3C2=O)C(=O)N1 (stereo not given),outcome,CRL-7250,inactive
CC(C)Nc1cccnc1N1CCN(C(=O)c2cc3cc(NS(C)(=O)=O)ccc3[nH]2)CC1,outcome,CRL-7250,inactive
COc1cc(Cc2cnc(N)nc2N)cc(OC)c1OC,outcome,CRL-7250,inactive
CN(C)[C@@H]1C(=O)C(C(N)=O)=C(O)[C@@]2(O)C(=O)C3=C(O)c4c(O)ccc(Cl)c4[C@@H](O)[C@H]3C[C@@H]12,outcome,CRL-7250,inactive
CC(c1cc2ccccc2s1)N(O)C(N)=O (stereo not given),outcome,CRL-7250,inactive
CC(=O)Nc1nnc(S(N)(=O)=O)s1,outcome,CRL-7250,inactive
CN(CCOc1ccc(NS(C)(=O)=O)cc1)CCc1ccc(NS(C)(=O)=O)cc1,outcome,CRL-7250,inactive
NCCCC(O)(P(=O)(O)O)P(=O)(O)O,outcome,CRL-7250,inactive
CCN(CC)CCOC(=O)C1(C2CCCCC2)CCCCC1,outcome,CRL-7250,inactive
C[C@@H](O)[C@H]1C(=O)N2C(C(=O)O)=C(S[C@@H]3CN[C@H](C(=O)N(C)C)C3)[C@H](C)[C@H]12,outcome,CRL-7250,inactive
C[C@@H](NCCCc1cccc(C(F)(F)F)c1)c1cccc2ccccc12,outcome,CRL-7250,inactive
CS(=O)c1ccc(-c2nc(-c3ccc(F)cc3)c(-c3ccncc3)[nH]2)cc1 (stereo not given),outcome,CRL-7250,inactive
CN1CCN(C2=Nc3ccccc3Oc3ccc(Cl)cc32)CC1,outcome,CRL-7250,inactive
Cn1ccc2cc3c(cc21)CCN3C(=O)Nc1cccnc1,outcome,CRL-7250,inactive [at 17.4 µM]
O=c1[nH]c2ccccc2n1C1CCN(CCCC(c2ccc(F)cc2)c2ccc(F)cc2)CC1,Potency,TAB109,inactive
same,Potency,TAB113,inactive
same,Potency,W2,3.79 µM (active)
O[C@@H]1CO[C@H]2[C@@H]1OC[C@@H]2O,outcome,CRL-7250,inactive
CC(C)(C(=O)O)c1ccc(C(O)CCCN2CCC(C(O)(c3ccccc3)c3ccccc3)CC2)cc1 (stereo not given),outcome,CRL-7250,inactive
CCOC(=O)[C@H](CCc1ccccc1)N[C@@H](C)C(=O)N1Cc2cc(OC)c(OC)cc2C[C@H]1C(=O)O,outcome,CRL-7250,inactive
COC(c1ccccc1)(c1ccccc1)[C@H](Oc1nc(C)cc(C)n1)C(=O)O,outcome,CRL-7250,inactive
Cc1cc2c(s1)Nc1ccccc1N=C2N1CCN(C)CC1,outcome,CRL-7250,inactive
